# About 83,000 compounds went through this panel and 20% of them were active in at least one assay; those are over-represented in the sample as a whole.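 Compound tested at a single concentration for 48 hours in 96-well plates; a percent growth value below 10 was scored as active.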 A number with no mark means an inactive call. The source made the active and inactive calls.
# Assays:
# Assay in all cases: NCI-60 one-dose screen, 48 h (100 = growth as untreated, 0 = no growth, -100 = all killed)
# Settings in all cases: 10 µM unless noted
# SK-MEL-2 melanoma = tested on: SK-MEL-2 melanoma
# EKVX NSCLC = tested on: EKVX NSCLC
# SN12C renal = tested on: SN12C renal
# UO-31 renal = tested on: UO-31 renal
# TK-10 renal = tested on: TK-10 renal
# ACHN renal = tested on: ACHN renal
# CAKI-1 renal = tested on: CAKI-1 renal
# A498 renal = tested on: A498 renal
# CCRF-CEM leukemia = tested on: CCRF-CEM leukemia
# MOLT-4 leukemia = tested on: MOLT-4 leukemia
# SR leukemia = tested on: SR leukemia
# RPMI-8226 leukemia = tested on: RPMI-8226 leukemia
# OVCAR-8 ovarian = tested on: OVCAR-8 ovarian
# OVCAR-5 ovarian = tested on: OVCAR-5 ovarian
# OVCAR-4 ovarian = tested on: OVCAR-4 ovarian
# SK-OV-3 ovarian = tested on: SK-OV-3 ovarian
# IGROV1 ovarian = tested on: IGROV1 ovarian
# OVCAR-3 ovarian = tested on: OVCAR-3 ovarian
# HS 578T breast = tested on: HS 578T breast
# NCI/ADR-RES ovarian = tested on: NCI/ADR-RES ovarian
SMILES,growth (SK-MEL-2 melanoma),growth (EKVX NSCLC),growth (SN12C renal),growth (UO-31 renal),growth (TK-10 renal),growth (ACHN renal),growth (CAKI-1 renal),growth (A498 renal),growth (CCRF-CEM leukemia),growth (MOLT-4 leukemia),growth (SR leukemia),growth (RPMI-8226 leukemia),growth (OVCAR-8 ovarian),growth (OVCAR-5 ovarian),growth (OVCAR-4 ovarian),growth (SK-OV-3 ovarian),growth (IGROV1 ovarian),growth (OVCAR-3 ovarian),growth (HS 578T breast),growth (NCI/ADR-RES ovarian)
OCC(Nc1ncnc2ccc(-c3cnc4cnccn34)cc12)c1ccccc1 (stereo not given),45%,52.3%,80.7%,36.6%,40%,43.3%,41.7%,76.4%,80.5%,76.1%,73.5%,62.5%,79.7%,83.8%,63.7%,80.9%,39.1%,71.9%,84.1%,90.3%
CCNCCOc1ccc(/C(=C(/CC)c2ccc(Cl)cc2)c2ccc(OCCCN(C)C)cc2)cc1,-84% (active),-84.4% (active),-85.6% (active),-95.6% (active),-89.8% (active),-98% (active),-75.1% (active),-86.3% (active),-37.5% (active),-62.6% (active),-36.8% (active),-36.2% (active),-81.7% (active),-93% (active),-88% (active),-93.8% (active),-82.3% (active),-77.4% (active),-51.1% (active),-82.5% (active)
Cc1cc(Br)ccc1-n1cc(C#N)c(N)c1C(=O)c1ccc(Br)cc1,108%,97.8%,110%,80.1%,87%,97.2%,91.6%,114%,96.6%,108%,89.4%,106%,106%,114%,114%,109%,110%,115%,106%,103%
CC(C)NC(=O)c1cc(-c2ccc(NC(=O)Nc3ccc(F)cc3)cc2)nc2cccnc12,120%,102%,103%,92.8%,110%,103%,95%,107%,112%,133%,94.3%,109%,105%,109%,104%,112%,110%,115%,109%,104%
C=C(C)[C@@H]1CC[C@]2(COCCCNCCCN)CC[C@]3(C)[C@H](CC[C@@H]4[C@@]5(C)CC[C@H](O)C(C)(C)[C@@H]5CC[C@]43C)[C@@H]12,99.1%,-84.2% (active),-78.8% (active),-93% (active),-85.5% (active),-98.6% (active),-85.6% (active),-16.1% (active),-40.2% (active),-34.5% (active),-33.1% (active),-35.3% (active),-40.4% (active),-95.3% (active),-68.5% (active),105%,-82.9% (active),-77.5% (active),-49.1% (active),-65.5% (active)
Cc1[nH]c(C(=O)Nc2ccc(C(N)=O)cc2N2CCOC(C)C2)c(Cl)c1Cl (stereo not given),104%,93.1%,96.4%,82.6%,100%,88.4%,98.4%,72.4%,99.5%,96.4%,101%,107%,96.8%,98.1%,97.9%,102%,92.2%,109%,94.7%,93.7%
O=C(CSc1nc2ccccc2c(=O)n1-c1ccccc1)N/N=C/c1ccc(Oc2ccc(Br)cc2)cc1,93%,60.7%,40.7%,91.5%,101%,91.4%,70.8%,82.3%,56.9%,55.5%,73.4%,68.3%,63.3%,94%,81.7%,84.5%,65.6%,117%,60.8%,55.2%
O=C(CCCCCCNC(=O)C(O)(O)C(F)(F)F)Nc1ncc(-c2ccc(Br)cc2)s1,-27.3% (active),21.5%,0.547% (active),-26.1% (active),-20.2% (active),-32.1% (active),-32.8% (active),-41.2% (active),18.4%,4.21% (active),8.24% (active),11.2%,1.13% (active),-2.49% (active),21.8%,-14.6% (active),-21.8% (active),-58.1% (active),16.6%,-4.64% (active)

# — PubChem BioAssay (NCI)
